From PubChem BioAssay
Most compounds without a hit are left out; they make up all but 12% or so of the library.
Sfp inh: qHTS Assay for Inhibitors of Bacillus subtilis Sfp phosphopantetheinyl transferase (PPTase). 4'-phosphopantetheinyl transferase ffp (Bacillus subtilis), Q9F4F7. Biochemical Sfp PPTase activity, qHTS. Potency, µM, for inactives: largest response in the series, negative = inhibition, actives largely listed as inhibitors. 310,000 compounds, 3.5% hits;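 note: the enzyme is Sfp with the accession as filed and its product quenches rhodamine fluorescence; 0% = enzyme reaction without inhibitor and -100% = no enzyme wells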
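With Hepes-Na pH 7.6 buffer containing 10 mM MgCl2, Sfp (15 nM) modified BHQ-2-YbbR (12.5 uM) using rhodamine-CoA (5 uM). Two reads 30 minutes apart at 525/598 nm yielded each well's rate.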
BAZ2B inh: qHTS Assay for Inhibitors of BAZ2B | Bromodomain adjacent to zinc finger domain protein 2B (Homo sapiens), Q9UIF8 | AlphaScreen BAZ2B-H3K14Ac peptide displacement | Potency, µM (top dose mostly 114 µM), for the others: at the top dose activity change, negative = inhibition, hits mostly inhibitors | 360,000 compounds, 4.4% hits; note: % is set by controls: 0 for no effect and ±100 for the full control effect; nearly all actives have a fitted effect of over 60% in size
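Protein-peptide AlphaScreen: BAZ2B 50 nM, b-H3K14Ac 50 nM, 1x PBS pH 7.4 + 0.01% Tween-20. Preincubation 30 min RT; cpd 30 min RT (top 110 uM); beads 20 min RT, light-protected.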
JMJD2A Tudor inh: qHTS Assay for Inhibitors of JMJD2A-Tudor Domain; 390,000 compounds, 4.4% hits; Potency, µM (highest dose often 114 µM), without a hit: top-dose activity change, negative = inhibition, most hits filed as inhibitors; AlphaScreen JMJD2A-Tudor / H3K4me3 peptide binding; note: % is set by controls: 0 for no effect and ±100 for the full control effect; nearly all actives have a fitted effect of over 50% in size
Target sequence (O75164 whole entry, looked up, the tested form may be a part): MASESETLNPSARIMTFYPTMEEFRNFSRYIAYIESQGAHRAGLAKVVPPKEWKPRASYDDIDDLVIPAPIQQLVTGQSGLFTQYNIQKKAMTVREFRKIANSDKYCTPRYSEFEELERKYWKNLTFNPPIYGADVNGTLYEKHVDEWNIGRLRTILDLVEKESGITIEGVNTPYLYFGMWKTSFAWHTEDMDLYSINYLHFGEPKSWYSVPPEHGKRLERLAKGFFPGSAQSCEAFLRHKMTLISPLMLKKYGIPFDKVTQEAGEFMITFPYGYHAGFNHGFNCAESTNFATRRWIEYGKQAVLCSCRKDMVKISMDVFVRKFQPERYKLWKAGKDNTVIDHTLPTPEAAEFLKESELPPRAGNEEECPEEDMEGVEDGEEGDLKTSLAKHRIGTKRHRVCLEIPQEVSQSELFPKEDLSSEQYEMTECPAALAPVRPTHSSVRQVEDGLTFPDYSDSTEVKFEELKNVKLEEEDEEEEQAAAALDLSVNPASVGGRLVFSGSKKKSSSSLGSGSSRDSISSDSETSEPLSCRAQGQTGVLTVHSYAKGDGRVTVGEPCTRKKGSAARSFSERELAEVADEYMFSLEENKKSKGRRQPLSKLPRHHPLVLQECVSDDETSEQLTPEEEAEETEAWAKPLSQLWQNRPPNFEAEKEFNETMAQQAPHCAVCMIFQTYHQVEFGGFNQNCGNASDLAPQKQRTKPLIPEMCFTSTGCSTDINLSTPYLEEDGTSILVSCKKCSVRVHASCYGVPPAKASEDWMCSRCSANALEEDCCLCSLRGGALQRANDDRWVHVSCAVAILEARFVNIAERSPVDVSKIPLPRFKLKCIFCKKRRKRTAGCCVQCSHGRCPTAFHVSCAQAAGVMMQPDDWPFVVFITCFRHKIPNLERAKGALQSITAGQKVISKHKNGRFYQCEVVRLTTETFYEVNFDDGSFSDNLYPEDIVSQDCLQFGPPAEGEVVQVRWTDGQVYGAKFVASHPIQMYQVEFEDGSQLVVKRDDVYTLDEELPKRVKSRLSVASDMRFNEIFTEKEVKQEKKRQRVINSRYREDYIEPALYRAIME
HP1b binding inh: HTS for Inhibitors of HP1-beta Chromodomain Interactions with Methylated Histone Tails; AlphaScreen HP1-beta / biotin-H3K9me3 peptide binding; 390,000 compounds, 0.56% hits; Potency, µM (doses to about 114 µM), inactives show at the top dose activity change, negative = inhibition, actives largely listed as inhibitors; AID 540317, 2011; note: nearly all actives have a fitted effect of over 70% in size
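HP1-beta protein (50 nM final) preincubated 30 min at room temperature with biotinylated H3(1-18)K9me3 peptide (50 nM) in PBS pH 7.4, 0.01% Tween-20, then compound added for 30 min. AlphaScreen streptavidin donor/nickel chelate acceptor beads (10 ug/mL final), 30 min dark, luminescence read.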
PLK1 PBD block: qHTS for Inhibitors of PLK1-PDB (polo-like kinase 1 - polo-box domain): Primary Screen | Serine/threonine-protein kinase PLK1 (Homo sapiens), P53350 | Plk1 PBD binding of FITC phosphopeptide, fluorescence polarization | Potency, µM, without a hit: max response, negative = inhibition, usual class: inhibitors | 360,000 compounds, 2.8% hits; note: series mostly up to about 57 µM; % is set by controls: 0 for no effect and ±100 for the full control effect; nearly all actives have a fitted effect of over 65% in size
G9a inh: qHTS Assay for Inhibitors of Histone Lysine Methyltransferase G9a. G9a H3K9 monomethylation, AlphaScreen, 2 h. Potency, µM (titrated, usually from 102 µM), inactives show at the top dose activity, negative = inhibition, most hits filed as inhibitors. Histone-lysine N-methyltransferase EHMT2 (Homo sapiens), Q96KQ7. 350,000 compounds, 8.8% hits; note: % is set by controls: 0 for no effect and ±100 for the full control effect; nearly all actives have a fitted effect of over 75% in size
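Using a bead-based AlphaScreen, monomethylated H3K9 product from 2 h room-temperature reactions (G9a 20 nM, peptide 500 nM, SAM 20 uM) was detected with 0.5 ug/mL rabbit anti-H3K9me1 antibody.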
* = called active by the depositor; ! = a repeat was not active; [ ] = dose if it differs, or a comment. Calls come from the whole dose curve; as a rule, active = well fitted curve in the direction sought with a large enough effect; inconclusive = small, poorly fitted or top-dose-only effect, or another doubt; inactive = no such curve, though single readings can be large; an effect the other way counts as inactive or inconclusive. Potency is the fitted concentration of half-maximal effect.

For Cc1cc(=O)n2nc(-c3ccccc3)sc2c1C#N the results were Sfp inh 11.2%, BAZ2B inh 17.0%, JMJD2A Tudor inh inconclusive, HP1b binding inh -4.2%, PLK1 PBD block 21.2µM* and G9a inh 17.8%.
`S=c1[nH]nc(-c2cccc3ccccc23)n1-c1cccnc1` gave Sfp inh -17.3%, BAZ2B inh -4.9%, JMJD2A Tudor inh 20µM*, HP1b binding inh 10.8%, PLK1 PBD block -10.2% and G9a inh -127.3%[59 µM].
For CC1CCC(NC(=O)c2ccc3c(c2)N(Cc2ccccc2F)C(=O)c2ccccc2S3=O)CC1 (stereo not given) the results were BAZ2B inh -18.2%, JMJD2A Tudor inh -6.4%, HP1b binding inh 38.5% and G9a inh -4.9%[59 µM].
For COc1ccccc1CNC(=O)C1CCCC1 the results were Sfp inh 12.2%, BAZ2B inh -16.5%, JMJD2A Tudor inh -4.9%, HP1b binding inh 11.1%, PLK1 PBD block 0.0% and G9a inh 1.6%.
`CC#C[C@]1(O)CC[C@H]2[C@@H]3CCC4=CC(=O)CCC4=C3[C@@H](c3ccc(N(C)C)cc3)C[C@@]21C` gave Sfp inh -5.3%, BAZ2B inh 12.6µM*, JMJD2A Tudor inh 15.8µM*, HP1b binding inh inconclusive, PLK1 PBD block -6.6% and G9a inh 9.47µM*!.
O=C(NCc1ccccc1CN1CCCC1)C1CCN(C(=O)c2ccc(F)cc2)CC1 was read as BAZ2B inh 2.4%, JMJD2A Tudor inh 2.6%, HP1b binding inh 42.3%, PLK1 PBD block -0.8% and G9a inh -6.4%[2.33 µM].
CC(=O)Nc1ccc(NC(=O)C(C)OC(=O)CCCOc2ccc(Cl)cc2C)cc1 (stereo not given) was read as BAZ2B inh -1.6%, JMJD2A Tudor inh -26.2%, HP1b binding inh -3.0%, PLK1 PBD block 1.1% and G9a inh inconclusive.
For COC(=O)C1Cc2c([nH]c3ccccc23)C(C)N1 (stereo not given) the results were Sfp inh 9.0%, BAZ2B inh -5.3%, JMJD2A Tudor inh inconclusive, HP1b binding inh 4.8%, PLK1 PBD block -3.5% and G9a inh 20µM*.
Screening O=C(Cc1ccccc1)NCC(=O)OCC(=O)c1cccc2ccccc12 returned JMJD2A Tudor inh -6.2%[57.1 µM] and HP1b binding inh 16.7%[57 µM].
COc1cc(/C=N/NC(=O)c2cccs2)ccc1O was read as Sfp inh 6.8%, BAZ2B inh -4.0%, JMJD2A Tudor inh 0.0%, HP1b binding inh 76.0% and PLK1 PBD block 3.6%.
Screening COC(=O)c1cc(O)c(O)c(O)c1 returned Sfp inh inconclusive, BAZ2B inh 79.4µM*, JMJD2A Tudor inh 20µM*, HP1b binding inh inconclusive, PLK1 PBD block 0.6% and G9a inh 39.8µM*.
`CC(=O)Nc1ccc(NC(=O)C(C)OC(=O)CCC2CCCC2)cc1` (stereo not given) gave BAZ2B inh 2.9%, JMJD2A Tudor inh -10.5%, HP1b binding inh 12.6%, PLK1 PBD block -0.7% and G9a inh 35.5µM*.
For CCCNC(=O)N1c2ccccc2Sc2ccccc21 the results were Sfp inh 7.3%, BAZ2B inh 0.7%, JMJD2A Tudor inh 2.9%, HP1b binding inh 15.9% and PLK1 PBD block -3.2%.
`O=C(O)/C=C/C(=O)Nc1ccc(Oc2ccc(NC(=O)/C=C/C(=O)O)cc2)cc1` gave Sfp inh -12.6%, BAZ2B inh 50.1µM* and G9a inh inconclusive.
`COc1cc(/C=N/NC(=O)CCc2ccccc2)ccc1O` gave Sfp inh 8.6%, BAZ2B inh -20.3%, JMJD2A Tudor inh 12.6%[57.1 µM], HP1b binding inh 28.1%, PLK1 PBD block -9.7% and G9a inh 0.2%[12.7 µM].
For O=C(CCn1ccc2cc(S(=O)(=O)N3CCCC3)ccc21)NCc1cccc(Br)c1 the results were BAZ2B inh 3.4%, JMJD2A Tudor inh -5.2%, HP1b binding inh 67.1% and G9a inh 1.3%[59 µM].
For COc1ccc(NC(=O)Cn2cnc3ccc(S(=O)(=O)N4CCC(C)CC4)cc3c2=O)cc1OC the results were BAZ2B inh -36.6%, JMJD2A Tudor inh -11.9%, HP1b binding inh 20.9% and G9a inh -15.6%[59 µM].
For CCN(CC)c1ncnc2sc(C(=O)N3CCN(c4ccc(OC)cc4)CC3)c(C)c12 the results were Sfp inh -10.3%, BAZ2B inh -2.3%, JMJD2A Tudor inh inconclusive, HP1b binding inh -7.7%, PLK1 PBD block -13.4% and G9a inh 14.1µM*.
`Cc1cccc(N(Cc2cc(=O)[nH]c3ccccc23)C(=O)CCl)c1` gave Sfp inh inconclusive, BAZ2B inh -16.9%, JMJD2A Tudor inh 56.2µM*, HP1b binding inh -2.5%, PLK1 PBD block -9.9% and G9a inh 5.62µM*.
`Cc1cc(C)c(S(=O)(=O)Nc2nnc(C3CCCCC3)s2)c(C)c1` gave Sfp inh 5.0%, BAZ2B inh -37.9%, JMJD2A Tudor inh -5.2%, HP1b binding inh 16.7%, PLK1 PBD block inconclusive and G9a inh 70.8µM*.
`Cc1noc(C)c1CSc1nnc(-c2ccccc2)n1N` gave Sfp inh 31.6µM*, BAZ2B inh -3.8%, JMJD2A Tudor inh inconclusive, HP1b binding inh inconclusive, PLK1 PBD block 21.2µM* and G9a inh 3.16µM*.
Screening Cc1nc2c(C(=O)NCCCN(CC(C)C)CC(C)C)cnn2c(C)c1Cc1c(F)cccc1Cl returned BAZ2B inh 1.7%, JMJD2A Tudor inh -18.7%, HP1b binding inh 25.4% and G9a inh 2.1%[59 µM].
Screening COc1cccc(CNC(=O)C(C)n2c(=O)cc(-c3ccccc3)c3c(C)nn(C)c32)c1 (stereo not given) returned BAZ2B inh -10.8%, JMJD2A Tudor inh -28.0%, HP1b binding inh -10.6% and G9a inh 8.3%[59 µM].
`O=C(Nc1cc(S(=O)(=O)N2CCOCC2)ccc1N1CCCC1)c1ccc(F)cc1` gave BAZ2B inh -37.1%, JMJD2A Tudor inh -30.9%, HP1b binding inh inconclusive, PLK1 PBD block 9.47µM* and G9a inh inconclusive.
`O=C(NCc1cccnc1)c1ccc(-c2cc(Cl)ccc2Cl)o1` gave Sfp inh 56.2µM*, BAZ2B inh inconclusive, JMJD2A Tudor inh -26.1%, HP1b binding inh 49.8% and PLK1 PBD block -22.7%.
